Assay results: PMC11006913
Changes are numbered by the printed parent chain.

Assays:
Assay in all cases: PBM; 200 nM protein, PBS
Conditions in all cases: dsDNA, one strand shown
HESX1 [1] = molecular target: HESX1 (Homo sapiens, UniProt Q9UBX0 95-180, R165K)
HESX1 [2] = molecular target: HESX1 (Homo sapiens, UniProt Q9UBX0 95-180)
HESX1 [3] = molecular target: HESX1 (Homo sapiens, UniProt Q9UBX0 95-180, R109Q)
VAX1 [4] = molecular target: VAX1 (Homo sapiens, UniProt Q5SQQ9 86-172)
HESX1 [5] = molecular target: HESX1 (Homo sapiens, UniProt Q9UBX0 95-180, P111T)
HESX1 [6] = molecular target: HESX1 (Homo sapiens, UniProt Q9UBX0 95-180, F115L)
VAX1 [7] = molecular target: VAX1 (Homo sapiens, UniProt Q5SQQ9 86-172, T142I)
VAX1 [8] = molecular target: VAX1 (Homo sapiens, UniProt Q5SQQ9 86-172, K157R)
NKX2-6 [9] = molecular target: T1, NKX2-6 (Homo sapiens, UniProt A6NCS4 118-204)
T1 sequence: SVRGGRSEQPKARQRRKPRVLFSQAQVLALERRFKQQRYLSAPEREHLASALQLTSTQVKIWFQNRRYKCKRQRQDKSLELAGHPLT

NKX2-6 [10] = molecular target: T2, NKX2-6 (Homo sapiens, UniProt A6NCS4 118-204, F151L)
T2 sequence: T1 sequence with F34L

PITX2 = PITX2 (Homo sapiens, UniProt Q99697 72-157)
PROP1 [11] = molecular target: PROP1 (Homo sapiens, UniProt O75360 56-141)
PROP1 [12] = molecular target: PROP1 (Homo sapiens, UniProt O75360 56-141, R99H)
PROP1 [13] = molecular target: PROP1 (Homo sapiens, UniProt O75360 56-141, F88S)
Sequence of PROP1 (Homo sapiens, UniProt O75360 56-141, F88S) (O75360 56-141 F88S): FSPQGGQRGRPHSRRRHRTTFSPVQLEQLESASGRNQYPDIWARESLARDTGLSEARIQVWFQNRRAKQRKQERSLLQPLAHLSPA

Sequence of HESX1 (Homo sapiens, UniProt Q9UBX0 95-180) (Q9UBX0 95-180): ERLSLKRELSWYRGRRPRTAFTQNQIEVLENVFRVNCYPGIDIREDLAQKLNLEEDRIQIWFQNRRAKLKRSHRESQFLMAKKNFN
Sequence of HESX1 (Homo sapiens, UniProt Q9UBX0 95-180, F115L) (Q9UBX0 95-180 F115L): as the sequence (Q9UBX0 95-180) above, with F21L counted along it
Sequence of HESX1 (Homo sapiens, UniProt Q9UBX0 95-180, R165K) (Q9UBX0 95-180 R165K): as the sequence (Q9UBX0 95-180) above, with R71K counted along it
Sequence of HESX1 (Homo sapiens, UniProt Q9UBX0 95-180, P111T) (Q9UBX0 95-180 P111T): as the sequence (Q9UBX0 95-180) above, with P17T counted along it
Sequence of HESX1 (Homo sapiens, UniProt Q9UBX0 95-180, R109Q) (Q9UBX0 95-180 R109Q): as the sequence (Q9UBX0 95-180) above, with R15Q counted along it
Sequence of VAX1 (Homo sapiens, UniProt Q5SQQ9 86-172, T142I) (Q5SQQ9 86-172 T142I): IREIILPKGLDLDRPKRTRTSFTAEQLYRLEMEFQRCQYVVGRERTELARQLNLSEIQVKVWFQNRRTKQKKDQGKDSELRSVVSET
Sequence of VAX1 (Homo sapiens, UniProt Q5SQQ9 86-172, K157R) (Q5SQQ9 86-172 K157R): as the sequence (Q5SQQ9 86-172 T142I) above, with I57T, K72R counted along it
Sequence of VAX1 (Homo sapiens, UniProt Q5SQQ9 86-172) (Q5SQQ9 86-172): as the sequence (Q5SQQ9 86-172 T142I) above, with I57T counted along it
Sequence of PROP1 (Homo sapiens, UniProt O75360 56-141, R99H) (O75360 56-141 R99H): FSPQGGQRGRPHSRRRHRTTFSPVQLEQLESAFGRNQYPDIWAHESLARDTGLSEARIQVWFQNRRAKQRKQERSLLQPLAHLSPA
Sequence of PROP1 (Homo sapiens, UniProt O75360 56-141) (O75360 56-141): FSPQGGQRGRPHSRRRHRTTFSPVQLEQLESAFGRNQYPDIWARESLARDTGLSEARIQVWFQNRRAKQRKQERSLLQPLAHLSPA

## GCGTGGCC
HESX1 [1]
  binding signal: 6.46 upbm affinity estimate (log intensity, higher = more binding, comparable within an allelic series)
HESX1 [2]
  binding signal: 6.31 upbm affinity estimate (log intensity, higher = more binding, comparable within an allelic series)
HESX1 [3]
  binding signal: 6.39 upbm affinity estimate (log intensity, higher = more binding, comparable within an allelic series)
VAX1 [4]
  binding signal: 7.21 upbm affinity estimate (log intensity, higher = more binding, comparable within an allelic series)
HESX1 [5]
  binding signal: 6.37 upbm affinity estimate (log intensity, higher = more binding, comparable within an allelic series)
HESX1 [6]
  binding signal: 6.39 upbm affinity estimate (log intensity, higher = more binding, comparable within an allelic series)
VAX1 [7]
  binding signal: 7.36 upbm affinity estimate (log intensity, higher = more binding, comparable within an allelic series)
VAX1 [8]
  binding signal: 6.97 upbm affinity estimate (log intensity, higher = more binding, comparable within an allelic series)

## CAGCTCGG
HESX1 [1]
  binding signal: 6.3 upbm affinity estimate (log intensity, higher = more binding, comparable within an allelic series)
HESX1 [2]
  binding signal: 6.27 upbm affinity estimate (log intensity, higher = more binding, comparable within an allelic series)
NKX2-6 [9]
  binding signal: 8.88 upbm affinity estimate (log intensity, higher = more binding, comparable within an allelic series)
HESX1 [3]
  binding signal: 6.34 upbm affinity estimate (log intensity, higher = more binding, comparable within an allelic series)
HESX1 [5]
  binding signal: 6.3 upbm affinity estimate (log intensity, higher = more binding, comparable within an allelic series)
NKX2-6 [10]
  binding signal: 9.23 upbm affinity estimate (log intensity, higher = more binding, comparable within an allelic series)
HESX1 [6]
  binding signal: 6.51 upbm affinity estimate (log intensity, higher = more binding, comparable within an allelic series)

## AGGTGGCC
HESX1 [1]
  binding signal: 6.42 upbm affinity estimate (log intensity, higher = more binding, comparable within an allelic series)
HESX1 [2]
  binding signal: 6.42 upbm affinity estimate (log intensity, higher = more binding, comparable within an allelic series)
HESX1 [3]
  binding signal: 6.5 upbm affinity estimate (log intensity, higher = more binding, comparable within an allelic series)
HESX1 [5]
  binding signal: 6.47 upbm affinity estimate (log intensity, higher = more binding, comparable within an allelic series)
HESX1 [6]
  binding signal: 6.46 upbm affinity estimate (log intensity, higher = more binding, comparable within an allelic series)

## CTGCCAGC
HESX1 [1]
  binding signal: 6.31 upbm affinity estimate (log intensity, higher = more binding, comparable within an allelic series)
HESX1 [2]
  binding signal: 6.34 upbm affinity estimate (log intensity, higher = more binding, comparable within an allelic series)
NKX2-6 [9]
  binding signal: 9.39 upbm affinity estimate (log intensity, higher = more binding, comparable within an allelic series)
PITX2
  binding signal: 8.09 upbm affinity estimate (log intensity, higher = more binding, comparable within an allelic series)
HESX1 [3]
  binding signal: 6.43 upbm affinity estimate (log intensity, higher = more binding, comparable within an allelic series)
HESX1 [5]
  binding signal: 6.51 upbm affinity estimate (log intensity, higher = more binding, comparable within an allelic series)
NKX2-6 [10]
  binding signal: 9.37 upbm affinity estimate (log intensity, higher = more binding, comparable within an allelic series)
HESX1 [6]
  binding signal: 6.4 upbm affinity estimate (log intensity, higher = more binding, comparable within an allelic series)

## CAGTGCCG
HESX1 [1]
  binding signal: 6.35 upbm affinity estimate (log intensity, higher = more binding, comparable within an allelic series)
HESX1 [2]
  binding signal: 6.41 upbm affinity estimate (log intensity, higher = more binding, comparable within an allelic series)
HESX1 [3]
  binding signal: 6.49 upbm affinity estimate (log intensity, higher = more binding, comparable within an allelic series)
VAX1 [4]
  binding signal: 7.15 upbm affinity estimate (log intensity, higher = more binding, comparable within an allelic series)
HESX1 [5]
  binding signal: 6.42 upbm affinity estimate (log intensity, higher = more binding, comparable within an allelic series)
HESX1 [6]
  binding signal: 6.53 upbm affinity estimate (log intensity, higher = more binding, comparable within an allelic series)
VAX1 [7]
  binding signal: 7.27 upbm affinity estimate (log intensity, higher = more binding, comparable within an allelic series)
VAX1 [8]
  binding signal: 7.09 upbm affinity estimate (log intensity, higher = more binding, comparable within an allelic series)

## ATTAGCGA
HESX1 [1]
  binding signal: 9.89 upbm affinity estimate (log intensity, higher = more binding, comparable within an allelic series)
HESX1 [2]
  binding signal: 10.1 upbm affinity estimate (log intensity, higher = more binding, comparable within an allelic series)
PROP1 [11]
  binding signal: 10.2 upbm affinity estimate (log intensity, higher = more binding, comparable within an allelic series)
PROP1 [12]
  binding signal: 9.94 upbm affinity estimate (log intensity, higher = more binding, comparable within an allelic series)
HESX1 [5]
  binding signal: 8.88 upbm affinity estimate (log intensity, higher = more binding, comparable within an allelic series)
PROP1 [13]
  binding signal: 7.4 upbm affinity estimate (log intensity, higher = more binding, comparable within an allelic series)

## CGACGTTC
HESX1 [1]
  binding signal: 6.45 upbm affinity estimate (log intensity, higher = more binding, comparable within an allelic series)
HESX1 [2]
  binding signal: 6.3 upbm affinity estimate (log intensity, higher = more binding, comparable within an allelic series)
HESX1 [3]
  binding signal: 6.42 upbm affinity estimate (log intensity, higher = more binding, comparable within an allelic series)
HESX1 [5]
  binding signal: 6.41 upbm affinity estimate (log intensity, higher = more binding, comparable within an allelic series)
HESX1 [6]
  binding signal: 6.52 upbm affinity estimate (log intensity, higher = more binding, comparable within an allelic series)

## AGCACGCT
HESX1 [1]
  binding signal: 6.37 upbm affinity estimate (log intensity, higher = more binding, comparable within an allelic series)
HESX1 [2]
  binding signal: 6.39 upbm affinity estimate (log intensity, higher = more binding, comparable within an allelic series)
HESX1 [3]
  binding signal: 6.5 upbm affinity estimate (log intensity, higher = more binding, comparable within an allelic series)
HESX1 [5]
  binding signal: 6.4 upbm affinity estimate (log intensity, higher = more binding, comparable within an allelic series)
HESX1 [6]
  binding signal: 6.46 upbm affinity estimate (log intensity, higher = more binding, comparable within an allelic series)

## CGGCACGC
HESX1 [1]
  binding signal: 6.6 upbm affinity estimate (log intensity, higher = more binding, comparable within an allelic series)
HESX1 [2]
  binding signal: 6.41 upbm affinity estimate (log intensity, higher = more binding, comparable within an allelic series)
HESX1 [3]
  binding signal: 6.57 upbm affinity estimate (log intensity, higher = more binding, comparable within an allelic series)
HESX1 [5]
  binding signal: 6.5 upbm affinity estimate (log intensity, higher = more binding, comparable within an allelic series)
HESX1 [6]
  binding signal: 6.53 upbm affinity estimate (log intensity, higher = more binding, comparable within an allelic series)

## GCCTGGCC
HESX1 [1]
  binding signal: 6.59 upbm affinity estimate (log intensity, higher = more binding, comparable within an allelic series)
HESX1 [2]
  binding signal: 6.61 upbm affinity estimate (log intensity, higher = more binding, comparable within an allelic series)
HESX1 [3]
  binding signal: 6.46 upbm affinity estimate (log intensity, higher = more binding, comparable within an allelic series)
HESX1 [5]
  binding signal: 6.51 upbm affinity estimate (log intensity, higher = more binding, comparable within an allelic series)
HESX1 [6]
  binding signal: 6.6 upbm affinity estimate (log intensity, higher = more binding, comparable within an allelic series)
